About 83,000 compounds went through this panel and 20% of them were active in at least one assay; those are over-represented in the sample as a whole.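 Negative percent growth values reflect cell death: -40 means 40% of the cells present at the start died, and -100 means all died.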 A number with no mark means an inactive call. The source made the active and inactive calls. How the source made its calls: active means growth percent below 10; inactive means the rest.
Each molecule was assayed on HL-60(TB) leukemia (assay: NCI-60 one-dose screen, 48 h (100 = growth as untreated, 0 = no growth, -100 = all killed)). Details: 10 µM unless noted.
`Cn1c(O)c(N=NC(=O)c2cc(-c3ccccc3)on2)c2ccccc21` gave a growth of 80.8%.
In the case of `c1ccc(Sc2ccccc2)cc1`, the growth is reported as 85.8%.
In the case of `Cc1cc(NC(=O)c2cccc(C(F)(F)F)c2)ccc1-n1ccc2c(NC(=O)c3ccccc3)nccc21`, the growth is reported as 106%.
For `N/C(=N\O)c1ncc(-c2ccc(C(F)(F)F)cc2)c(NC2CCCCCC2)n1`, the growth was -58.8% [100 µM] (active).
For `O=C1Nc2ccc(Br)cc2C1=N/C=c1\[nH]c(=O)/c(=C/c2ccc(Cl)cc2)s1`, the growth was 100%.
`O=Nc1c(-c2c(O)[nH]c3cc(Br)ccc23)[nH]c2ccccc12` was tested, and the growth was -51.3% (active).
Molecule `CC(C)(C)OC(=O)N1CCN(c2ccc(N)cc2)C(=O)C1` has a growth of 102%.
With `Cc1cc(N(CCCNc2ccnc3cc(Cl)ccc23)Cc2ccco2)nc(Cl)n1` the growth was 17.5%.
For `Cc1ccc(C(=O)/C(=C\c2ccc([N+](=O)[O-])cc2)S(=O)Cc2ccc(Cl)cc2)cc1` (stereo not given), the growth was 33.9%.
With `CNCCCNc1nc2ccccc2c2c(=O)c3cc(F)ccc3sc12` the growth was -5.1% (active).
Molecule `C/C=C(/C(=O)NC(N)=O)C(C)C` has a growth of 91%.
`Nc1n[nH]c2ccc([C@@H]3Nc4ccc5[nH]ncc5c4[C@H]4C5C=CC(C5)[C@@H]34)cc12` (stereo not given in full) was tested, and the growth was -24.9% (active).
`Cc1ccc(NC(=O)c2sc3nc4c(cc3c2N)C(=O)CCC4)cc1` gave a growth of 110%.
`C=C1CC[C@@H]2[C@](C)(COC(C)=O)[C@H](OC(C)=O)CC[C@@]2(C)[C@@H]1CC(Nc1ccc(S(=O)(=O)NC(C)=O)cc1)C1=CCOC1=O` (stereo not given in full) was tested, and the growth was -31.1% (active).
Work on `CCCCCn1cnc2c(=S)nc[nH]c21` yielded a growth of 95%.
In the case of `Oc1c(CN2CCCC2)cc(COCc2ccc(Br)cc2)c2cccnc12`, the growth is reported as -9.34% (active).
In the case of `O=C(CCCCCCN1CC(=O)N2[C@@H](c3ccc(Cl)c(Cl)c3)c3[nH]c4ccccc4c3C[C@H]2C1=O)NO`, the growth is reported as -11.8% (active).
`Cc1cccc(C[C@H](NC(=O)Nc2ccc(C)cc2F)C(=O)N[C@@H]2C(=O)N3C[C@H](O)C[C@H]3C(=O)N3CCN(C)C[C@H]3C(=O)N[C@@H](C)C(=O)N3C[C@H](C)C[C@H]3C(=O)O[C@H]2C)c1` was tested, and the growth was 24.2%.
Work on `C/C=C(\C)C(C(=O)NC1CCCCC1)N(C(=O)C1CCc2cc(F)ccc2O1)c1ccc([N+](=O)[O-])cc1` (stereo not given) yielded a growth of 82.4%.
For `COc1ccc(-c2nnc(-c3c(-c4ccccc4)nc4ncccn34)o2)cc1OC`, the growth was 85.5%.
`CCCCCCCCCCCCCCCCCC(=O)OCCCCCCCCCCCCC` gave a growth of 112%.
`CNC(=O)c1cccc2cc(Oc3ccnc4cc(OCC5(N)CC5)c(OC)cc34)ccc12` was tested, and the growth was 91.6%.
`NC(=O)N/N=C\c1ccc([N+](=O)[O-])o1` was tested, and the growth was 120%.
With `CCOC(=O)C(O)C(O)(c1ccccc1)c1ccccc1` (stereo not given) the growth was 91.1%.
With `Fc1ccc(/C=C/[C@@H]2C[C@@H](F)CCO2)cc1` the growth was 56.1%.
In the case of `COc1ccc(/C=C(\C#N)n2nnc3cc(F)c(F)cc32)cc1`, the growth is reported as 13.8%.
In the case of `O=C(NCCN1CCOCC1)OCc1ccc2c(Cl)cc(Cl)c(O)c2n1`, the growth is reported as 73.1%.
For `COc1cccc(/C=N/NC(=O)c2cnn3c2NC(c2ccccc2)C3)c1Oc1ccccc1` (stereo not given), the growth was 74.6%.
`COc1ccc(-c2cc(Cc3cccs3)c(=O)n(Cn3cncn3)n2)cc1` gave a growth of 107%.
`CCN(CC)CCCOCCCNc1cc(OC)cc2cccnc12` was tested, and the growth was 107%.
`NC1N=C(SCC(=O)N2CCN(c3cc4c(cc3F)c(=O)c(C(=O)O)cn4C3CC3)CC2)NC(=O)/C1=C/c1ccc(Cl)cc1` (stereo not given) was tested, and the growth was 102%.
`CCOC(=O)N1CCN(c2nc(Nc3cc(C)[nH]n3)c3ccccc3n2)CC1` was tested, and the growth was 26.3%.
For `Oc1ccc(CNNc2ccnc3c(O)cccc23)c2cccnc12`, the growth was -7.85% (active).
Work on `COC1CC2CCC(C)C(O)(O2)C(=O)C(=O)N2CCCCC2C(=O)OC(C(C)CC2CCC(O)C(OC)C2)CC(=O)C(C)C=C(C)C(O)C(OC)C(=O)C(C)CC(C)/C=C/C=C/C=C1C` (stereo not given) yielded a growth of 86.6%.
With `N#C/C(=C1\SC(=O)CN1c1ccccc1)c1nc2ccccc2s1` the growth was 92.8%.
Molecule `O=c1cc(Cl)nc2ccccn12` has a growth of 92.9%.
In the case of `Nc1ccc(-c2ccncc2)cc1NC(=O)N1CCCC1`, the growth is reported as 120%.
`N#Cc1c(-c2ccccc2)nc2c(c(-c3ccc(Cl)cc3)nn2-c2ccccc2)c1-c1ccc([N+](=O)[O-])cc1` was tested, and the growth was 103%.
In the case of `O=c1[nH]c(-c2cccc(F)c2)cc2cc(F)ccc12`, the growth is reported as -24.6% (active).
`O=C(/C=C/c1ccccc1)N(C1CCCCC1)C1CCCCC1` showed a growth of 74%.

Source: PubChem BioAssay (NCI)
